Measurements published in PubChem BioAssay AID1159580 (chemical genetic matrix, 2015).
Screen size: about 5,500 compounds; about 2,000 (36%) were called active. Inconclusive results (about 18%) are left out. Rule as the data show it: active = normalized growth mostly below about 0.91 (no sharp cut-off); inconclusive = no clear call, values can overlap the other calls; inactive = mostly above about 0.92. The list shows a part of the results.

Assay: chemical genetic growth profiling, strain panel (AID 1159580);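 also: tested at 20 µM; growth read once vehicle control cultures reached saturation at 30 °C; 1 = growth at the plate median or of vehicle wells; lower values mean less growth of the strain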
Details: S. cerevisiae deletion strains, growth OD
[1] = locus YBR229C, strain ROT2, stronger effect = lower value
[2] = locus YDL101C, strain DUN1, stronger effect = lower value
[3] = locus YDR150W, strain NUM1, stronger effect = lower value
[4] = locus YEL061C, strain CIN8, stronger effect = lower value
[5] = locus YGR078C, strain PAC10, stronger effect = lower value
[6] = locus YHR030C, strain SLT2, stronger effect = lower value
[7] = locus YJR043C, strain POL32, stronger effect = lower value
[8] = locus YJR075W, strain HOC1, stronger effect = lower value
[9] = locus YLR039C, strain RIC1, stronger effect = lower value
[10] = locus YLR262C, strain YPT6, stronger effect = lower value
[11] = locus YMR263W, strain SAP30, stronger effect = lower value
[12] = locus YNL153C, strain GIM3, stronger effect = lower value
[13] = locus YNL322C, strain KRE1, stronger effect = lower value
[14] = locus YJL095W, strain BCK1, stronger effect = lower value
[15] = locus YOR061W, strain CKA2, stronger effect = lower value

Measured: normalized growth

c1ccc(-c2nc(-c3cccs3)cs2)cc1
inactive: [2] 0.988 | [3] 0.939 | [7] 0.973 | [11] 0.931 | [12] 0.983
active: locus YAL013W, strain DEP1, stronger effect = lower value 0.916 | [1] 0.877 | locus YCL061C, strain MRC1, stronger effect = lower value 0.895 | [4] 0.838 | [5] 0.88 | [6] 0.166 | locus YHR087W, strain rtc3, stronger effect = lower value 0.744 | [8] 0.707 | [9] 0.273 | locus YLR058C, strain SHM2 (second series), stronger effect = lower value 0.859 | locus YLR085C, strain ARP6, stronger effect = lower value 0.408 | [10] 0.274 | locus YML094W, strain GIM5, stronger effect = lower value 0.866 | locus YMR219W, strain ESC1, stronger effect = lower value 0.919 | locus YNL298W, strain CLA4 (second series), stronger effect = lower value 0.714 | [13] 0.914 | locus YNR030W, strain Alg12, stronger effect = lower value 0.693 | locus YPL055C, strain LGE1, stronger effect = lower value 0.768 | locus YPL241C, strain CIN2, stronger effect = lower value 0.813 | locus YPR135W, strain CTF4, stronger effect = lower value 0.341

Cc1ccc(-c2csc(-c3ccncc3)n2)cc1
inactive: locus YBL105C, strain PKC1, stronger effect = lower value 0.928 | locus YBR135W, strain CKS1, stronger effect = lower value 0.903 | locus YBR136W, strain MEC1, stronger effect = lower value 0.912 | locus YBR160W, strain CDC28, stronger effect = lower value 0.909 | locus YDL017W, strain CDC7, stronger effect = lower value 0.922 | locus YDL028C, strain MPS1, stronger effect = lower value 0.898 | locus YDL108W, strain KIN28, stronger effect = lower value 0.914 | locus YDL214C, strain PRR2, stronger effect = lower value 0.781 | locus YDR052C, strain DBF4, stronger effect = lower value 0.938 | locus YDR054C, strain cdc34, stronger effect = lower value 0.879 | locus YDR226W, strain ADK1, stronger effect = lower value 0.905 | locus YFL009W, strain cdc4, stronger effect = lower value 0.89 | locus YFL029C, strain CAK1, stronger effect = lower value 0.89 | locus YFR003C, strain YPI1, stronger effect = lower value 0.921 | locus YFR019W, strain FAB1, stronger effect = lower value 0.859 | locus YGR040W, strain KSS1, stronger effect = lower value 0.718 | locus YGR052W, strain FMP48, stronger effect = lower value 0.717 | locus YHR079C, strain IRE1, stronger effect = lower value 0.674 | locus YHR082C, strain KSP1, stronger effect = lower value 0.747 | locus YHR205W, strain SCH9, stronger effect = lower value 0.72 | locus YIL147C, strain SLN1, stronger effect = lower value 0.915 | locus YJL128C, strain PBS2, stronger effect = lower value 0.919 | locus YJL157C, strain FAR1, stronger effect = lower value 0.764 | locus YJR016C, strain ILV3, stronger effect = lower value 0.922 | locus YJR066W, strain TOR1 (second series), stronger effect = lower value 0.753 | locus YJR066W, strain TOR1, stronger effect = lower value 0.53 | locus YKL048C, strain ELM1, stronger effect = lower value 0.928 | locus YKL067W, strain YNK1, stronger effect = lower value 0.758 | locus YKL101W, strain HSL1, stronger effect = lower value 0.872 | locus YKL203C, strain TOR2, stronger effect = lower value 0.782 | locus YLR133W, strain CKI1, stronger effect = lower value 0.837 | locus YLR403W, strain SFP1, stronger effect = lower value 0.706 | locus YML070W, strain DAK1, stronger effect = lower value 0.788 | locus YMR001C, strain CDC5, stronger effect = lower value 0.91 | locus YMR205C, strain PFK2 (second series), stronger effect = lower value 0.771 | locus YNL006W, strain LST8, stronger effect = lower value 0.925 | locus YNL020C, strain ARK1, stronger effect = lower value 0.842 | locus YNL161W, strain CBK1, stronger effect = lower value 0.909 | locus YNL183C, strain NPR1, stronger effect = lower value 0.672 | locus YNL207W, strain RIO2, stronger effect = lower value 0.905 | locus YNL222W, strain SSU72, stronger effect = lower value 0.897 | locus YNL307C, strain MCK1 (second series), stronger effect = lower value 0.773 | locus YOL136C, strain PFK27, stronger effect = lower value 0.814 | [15] 0.89 | locus YOR119C, strain RIO1, stronger effect = lower value 0.719 | locus YOR231W, strain MKK1, stronger effect = lower value 0.691 | locus YOR329C, strain SCD5, stronger effect = lower value 0.92 | locus YPL153C, strain RAD53, stronger effect = lower value 0.688 | locus YPL209C, strain IPL1, stronger effect = lower value 0.913 | locus YPR025C, strain CCL1, stronger effect = lower value 0.914 | locus YPR106W, strain ISR1, stronger effect = lower value 0.924 | locus YPR111W, strain DBF20, stronger effect = lower value 0.902 | strain NNK1, stronger effect = lower value 0.911
active: locus YAR019C, strain CDC15, stronger effect = lower value 0.888 | [2] 0.912 | locus YDL132W, strain cdc53, stronger effect = lower value 0.891 | locus YDR477W, strain SNF1, stronger effect = lower value 0.68 | locus YER123W, strain YCK3, stronger effect = lower value 0.615 | locus YER133W, strain GLC7, stronger effect = lower value 0.661 | locus YFR028C, strain CDC14, stronger effect = lower value 0.89 | locus YGR092W, strain DBF2, stronger effect = lower value 0.441 | [6] 0.423 | [14] 0.374 | locus YKL193C, strain SDS22, stronger effect = lower value 0.879 | locus YLR113W, strain HOG1, stronger effect = lower value 0.653 | locus YMR277W, strain FCP1, stronger effect = lower value 0.865 | locus YOL078W, strain AVO1, stronger effect = lower value 0.866 | locus YPL031C, strain PHO85, stronger effect = lower value 0.649 | locus YPL204W, strain HRR25, stronger effect = lower value 0.618 | locus YPL256C, strain CLN2, stronger effect = lower value 0.697 | strain TSCII, stronger effect = lower value 0.873

C=C(C)C1(O)OC(=O)C=C1OC (stereo unspecified)
inactive: locus YBR021W, strain FUR4, stronger effect = lower value 0.995 | [1] 0.944 | locus YCL029C, strain bik1, stronger effect = lower value 0.977 | locus YDL035C, strain GPR1, stronger effect = lower value 0.987 | locus YDL074C, strain BRE1, stronger effect = lower value 1.01 | [2] 0.994 | locus YDL185W, strain tfp1, stronger effect = lower value 0.968 | locus YDL192W, strain arf1, stronger effect = lower value 0.984 | locus YDR101C, strain arx1, stronger effect = lower value 1 | [3] 0.986 | locus YDR162C, strain NBP2, stronger effect = lower value 0.961 | locus YDR318W, strain mcm21, stronger effect = lower value 0.981 | locus YDR388W, stronger effect = lower value 0.997 | locus YDR502C, strain sam2, stronger effect = lower value 0.996 | [4] 0.989 | locus YER110C, stronger effect = lower value 0.991 | locus YER155C, strain BEM2, stronger effect = lower value 0.996 | locus YER167W, strain BCK2, stronger effect = lower value 0.978 | locus YGL078C, strain dbp3, stronger effect = lower value 0.991 | locus YGL086W, strain mad1, stronger effect = lower value 1.03 | locus YGL248W, strain PDE1, stronger effect = lower value 0.978 | [5] 1.03 | locus YGR135W, strain pre9, stronger effect = lower value 0.983 | locus YGR252W, strain gcn5, stronger effect = lower value 0.98 | [6] 0.981 | locus YHR079C, strain IRE1 (second series), stronger effect = lower value 0.986 | locus YHR094C, strain hxt1, stronger effect = lower value 0.983 | locus YHR129C, strain ARP1, stronger effect = lower value 0.985 | locus YHR200W, strain rpn10, stronger effect = lower value 0.994 | locus YIL066C, strain RNR3, stronger effect = lower value 0.965 | locus YIL073C, strain SPO22, stronger effect = lower value 0.978 | locus YIL125W, strain kgd1, stronger effect = lower value 0.98 | locus YIR030C, strain dcg1, stronger effect = lower value 0.986 | [14] 1.06 | locus YJL134W, strain LCB3, stronger effect = lower value 0.981 | locus YJL168C, strain set2, stronger effect = lower value 0.992 | locus YJL187C, strain SWE1 (second series), stronger effect = lower value 1 | [7] 0.948 | [8] 1.03 | locus YKL009W, strain mrt4, stronger effect = lower value 1.01 | locus YKL068W, stronger effect = lower value 0.965 | locus YKL085W, strain MDH1 (second series), stronger effect = lower value 0.962 | locus YKL085W, strain MDH1, stronger effect = lower value 0.962 | locus YKL190W, strain CNB1, stronger effect = lower value 1 | locus YKR001C, strain vps1, stronger effect = lower value 0.995 | [9] 0.963 | locus YLR058C, strain SHM2, stronger effect = lower value 0.97 | locus YLR102C, strain apc9, stronger effect = lower value 0.99 | [10] 0.918 | locus YLR268W, strain sec22, stronger effect = lower value 1.04 | locus YLR330W, strain CHS5, stronger effect = lower value 0.992 | locus YLR342W, strain FKS1 (second series), stronger effect = lower value 0.985 | locus YLR371W, strain rom2, stronger effect = lower value 0.97 | locus YLR418C, strain cdc73, stronger effect = lower value 0.964 | locus YML016C, strain PPZ1, stronger effect = lower value 0.978 | locus YML032C, strain rad52, stronger effect = lower value 0.975 | locus YML124C, strain tub3, stronger effect = lower value 0.984 | locus YMR078C, strain ctf18, stronger effect = lower value 0.991 | locus YMR223W, strain ubp8, stronger effect = lower value 0.992 | [11] 1.01 | locus YMR307W, strain GAS1, stronger effect = lower value 0.947 | locus YNL067W, strain RPL9B, stronger effect = lower value 1.03 | locus YNL128W, strain TEP1, stronger effect = lower value 0.997 | [12] 1.02 | locus YNL233W, strain BNI4, stronger effect = lower value 1.04 | locus YNL250W, strain rad50, stronger effect = lower value 0.958 | locus YNL271C, strain bni1, stronger effect = lower value 0.989 | locus YNL298W, strain CLA4, stronger effect = lower value 1.02 | locus YNL307C, strain MCK1, stronger effect = lower value 0.999 | [13] 0.98 | locus YNR052C, strain pop2, stronger effect = lower value 1.01 | locus YOL006C, strain TOP1, stronger effect = lower value 1.05 | locus YOL012C, strain htz1 1.2 | locus YOL147C, strain pex11, stronger effect = lower value 0.991 | [15] 0.964 | locus YOR069W, strain VPS5, stronger effect = lower value 0.985 | locus YOR136W, strain idh2, stronger effect = lower value 1 | locus YOR144C, strain elg1, stronger effect = lower value 0.981 | locus YOR184W, strain ser1, stronger effect = lower value 0.973 | locus YOR316C, strain cot1, stronger effect = lower value 0.994 | locus YPR119W, strain clb2, stronger effect = lower value 0.987 | locus YPR141C, strain kar3, stronger effect = lower value 0.977 | locus YPR163C, strain tif3, stronger effect = lower value 0.99 | locus YPR167C, strain met16, stronger effect = lower value 0.992 | strain wtn01, stronger effect = lower value 1.02
